Source: PubChem BioAssay (National Center for Advancing Translational Sciences (NCATS))
This is a sample that favours compounds with a hit; in the whole collection about 14% have one here.
AID923: qHTS Assay for Allosteric/Competitive Inhibitors of Caspase-1: Spectroscopic Profiling in AFC Spectral Region; compound fluorescence, AFC spectral region (405/520 nm); Potency, µM (doses to about 57.5 µM), for the others: at the top dose fluorescence increase, usual class: activators; actives 1.1% (n = 75,000); note: potency is the fitted concentration of half-maximal effect; 0% is about no effect
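Baseline compound fluorescence (AFC region, 405 nm ex/520 nm em) taken from the intercept of kinetic reads with 50 nM caspase-1 and 5 uM Ac-WEHD-AFC; normalized to an on-plate AFC standard curve; compounds titrated up to 57 uM.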
A350 autofl: qHTS Assay for Spectroscopic Profiling in A350 Spectral Region | Compound autofluorescence, 340/450 nm, Alexa 350 dye-equivalents; stronger effect = higher value | actives 11% (n = 59,000) | max dye-equivalent concentration, M; in the data active = max dye-equivalent concentration above about 10 nM; inconclusive = mostly about 1.1 nM to 9.6 nM
HSD17B inh: qHTS Assay for Inhibitors of HSD17B4, hydroxysteroid (17-beta) dehydrogenase 4; actives 7.6% (n = 75,000); 3-hydroxyacyl-CoA dehydrogenase type-2 (Homo sapiens), Q99714; Potency, µM (doses to about 57.1 µM), for inactives: at the top dose activity change, negative = inhibition, most hits filed as inhibitors; AID 893, 2007; recombinant HSD17B10, NADH fluorescence kinetic;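 note: the protocol describes HADH2 (HSD17B10) and not the HSD17B4 of the title; potency is the fitted concentration of half-maximal effect; % is set by controls: 0 for no effect and ±100 for the full control effect; nearly all actives have a fitted effect of over 70% in size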
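His-tagged E. coli-expressed HADH2 at 20 nM in 100 mM Tris-HCl pH 9.0 with 0.01 % Tween-20, preincubated 15 min with compound at room temperature. Reaction with 1 mM NAD+ and 90 uM beta-hydroxybutyryl coenzyme A; NADH fluorescence (360/450 nm) read kinetically over 4 min, last minus first point.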
CRE Fsk mod: Cell signaling CRE-BLA (Fsk stim). CHO CRE-bla reporter (cAMP response element driving beta-lactamase), forskolin EC10, beta-lactamase ratio. Potency, µM (series often up to 38.2 µM), for the others: top-dose activity change, negative = inhibition, usual class: activators. actives 2.5% (n = 71,000). AID 662, 2007; active = well fitted activation curve with a large enough effect in the signal ratio, with a control signal flat, not every such curve was filed as active; inconclusive = small, poorly fitted or top-dose-only effect, or effect the other way, or a change in a side signal; the % refers to the signal ratio; note: potency is the fitted concentration of half-maximal effect; % of control where 0% means no effect
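Modulation of forskolin-driven signalling is measured in CHO cells carrying a CRE-controlled beta-lactamase reporter. Cells are stimulated with EC10 NKH 477 in the presence of titrated compound for 3 h at 37 °C, then loaded with CCF4 for 2 h at room temperature.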
4-MU autofl: qHTS Assay for Spectroscopic Profiling in 4-MU Spectral Region; actives 11% (n = 59,000); compound autofluorescence, 340/450 nm, 4-MU equivalents; stronger effect = higher value; max dye-equivalent concentration, M; in the data active = max dye-equivalent concentration above about 10 nM; inconclusive = mostly about 1.1 nM to 9.6 nM
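Compounds in 100 mM Tris, pH 8.0, sat 15 min at room temperature before fluorescence was read at 340 nm excitation/450 nm emission; a per-plate six-point 4-MU standard curve converted signals to dye-equivalent concentration at each compound concentration.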
HADH2 inh: qHTS Assay for Inhibitors of HADH2 (Hydroxyacyl-Coenzyme A Dehydrogenase, Type II); 3-hydroxyacyl-CoA dehydrogenase type-2 (Homo sapiens), Q99714; recombinant HADH2, NADH fluorescence, beta-hydroxybutyryl-CoA; Potency, µM (highest dose often 57.1 µM), for inactives: top-dose activity change, negative = inhibition, hits mostly inhibitors; actives 3.4% (n = 73,000); AID 886, 2007; note: potency is the fitted concentration of half-maximal effect; % is set by controls: 0 for no effect and ±100 for the full control effect; nearly all actives have a fitted effect of over 60% in size
Target sequence (Q99714 whole entry, looked up, one chain of several): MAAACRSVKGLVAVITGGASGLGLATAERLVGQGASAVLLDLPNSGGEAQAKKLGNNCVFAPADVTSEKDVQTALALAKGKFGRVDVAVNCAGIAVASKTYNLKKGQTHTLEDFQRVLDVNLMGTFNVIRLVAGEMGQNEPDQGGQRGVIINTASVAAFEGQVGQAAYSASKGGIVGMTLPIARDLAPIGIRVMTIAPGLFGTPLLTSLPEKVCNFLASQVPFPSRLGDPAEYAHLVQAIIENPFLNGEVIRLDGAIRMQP
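NADH fluorescence (ex 360/em 450 nm) read every 30 s for 4 min; activity taken as last-minus-first time point difference. Enzyme 20 nM, NAD+ 1 mM, beta-hydroxybutyryl-CoA 90 uM, pH 9.0 Tris buffer.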
An asterisk follows results filed as active; i = inactive; u = inconclusive; x = no result given; [ ] = dose if it differs, or a comment. Unless noted, calls come from the whole dose curve; as a rule, active = well fitted curve in the direction sought with a large enough effect; inconclusive = small, poorly fitted or top-dose-only effect, or another doubt; inactive = no such curve, though single readings can be large; an effect the other way counts as inactive or inconclusive.

SMILES	AID923	A350 autofl	HSD17B inh	CRE Fsk mod	4-MU autofl	HADH2 inh
COC(=O)c1ccc(OCC2c3cc(OC)c(OC)cc3CCN2C(=O)c2ccco2)cc1 (stereo unspecified)	2%	i	1%	1.6µM*	i	-3%
CCOC(=O)c1[nH]c2ccc(OC)cc2c1NS(=O)(=O)c1ccc(OC)cc1OC	0%	1.1e-08M*	u	u	1.1e-08M*	15%
CCc1nc2oc(C(=O)c3ccccc3)c(N)c2c2c1COC(C)(C)C2	2%	x	-4%	u	x	10%[11.4 µM]
CN(C)CCNC(=O)c1ccc(Cc2nc3ccccc3[nH]2)cc1	3%	x	4%	x	x	-6%
CC(C)COC(=O)Nc1ccccc1C(=O)N1CCOCC1	2%	i	6%	u	i	3%
Cc1cc(C)c(C(=O)COC(=O)Cn2cnnn2)cc1C	1%	i	u	u	i	-7%
COC(=O)NC(CC(C)=O)c1ccco1 (stereo unspecified)	0%[11.5 µM]	x	7%[11.4 µM]	x	x	-1%[11.4 µM]
c1ccc(-c2ccc(N3CCCC4(CCNCC4)C3)cc2)cc1	-1%	i	32µM*	u	i	u
CC1=C(C(=O)OC(C)C)C(c2cccs2)n2ncnc2N1 (stereo unspecified)	-1%	x	4%	18%	x	-13%
COc1cc2c(cc1OC)-c1cc(NC3CCCCC3)nc(=O)n1CC2	0%	5.6e-08M*	32µM*	2µM*	5.5e-08M*	-25%
COc1ccc(COC(=O)N/N=C2/C[C@@H](O)[C@@H](O)[C@@H]3[C@@H]4C(=O)N(C5CCCCC5)C(=O)[C@H]4CC[C@H]23)cc1	0%[11.5 µM]	x	-1%[11.4 µM]	x	x	10%[11.4 µM]
O=C1C(=O)N(CCCn2ccnc2)C(c2cccnc2)/C1=C(/O)c1ccc(Cl)cc1 (stereo unspecified)	-1%	x	-1%	-6%[7.6 µM]	x	3%[11.4 µM]
Cc1nc2c(ccc3nc(NC(=O)c4ccc5c(c4)OCCO5)sc32)s1	0%	2.2e-08M*	u	u	2.5e-08M*	25µM*
COc1ccc(CCNC(=O)CC2Nc3ccccc3NC2=O)cc1 (stereo unspecified)	3%	1.5e-07M*	25µM*	3%	1.9e-07M*	32µM*
CCOC(=O)N1CCC(NC(=O)CCN2C(=O)COc3ccccc32)CC1	-1%	1.3e-07M*	-22%	-2%	9.5e-08M*	-1%
O=c1cc(-c2ccc(O)cc2)oc2cc(OC3OC(CO)C(O)C(O)[C@H]3O[C@@H]3OC[C@@](O)(CO)C3O)cc(O)c12 (stereo partly specified)	1%	x	-7%	x	x	x
COc1ccc(-c2cn3cccnc3n2)cc1NC(=O)C1CC1	2%	7.2e-08M*	u	u	7.4e-08M*	18%
CCc1ccc2nc(NC3=NCN(CCN4CCOCC4)CN3)nc(C)c2c1	1%	1.2e-08M*	-11%	10%	u	10µM*
Cc1nc2c(sc3nc4c(cc32)COC(C)(C)C4)c(=O)n1CC(=O)NCc1ccco1	1%	u	8%	8%	u	16%
CCOC(=O)C1CCN(C(=O)Nc2ccc3nc(C)c(C)nc3c2)CC1	20%	2.7e-06M*	25µM*	u	1.6e-06M*	32µM*
COc1ccc(OC)c(C(=O)CSc2nc3cccnc3n2C)c1	-1%	1.1e-08M*	1%	u	2.9e-08M*	-23%
c1ccc(-c2ccc(N3CC[C@@]4(CCCNC4)C3)cc2)cc1	0%	i	25µM*	-7%	i	17%
COC(=O)c1ccc(Oc2nc3ccccc3n3c(C)nnc23)cc1	x	i	x	x	i	x
COc1ccc(CNc2ncncc2-c2ccccc2C(F)(F)F)c(OC)c1	0%	i	-1%	19%	i	-23%
COc1ccc(OC)c(C2=C[N+](=O)C(C)(C)C(C)(C)N2[O-])c1	1%	i	-11%	3%	i	-12%
SMILES	AID923	A350 autofl	HSD17B inh	CRE Fsk mod	4-MU autofl	HADH2 inh
COC(=O)c1[nH]c2ccc(F)cc2c1NS(=O)(=O)c1ccc(OC)cc1OC	-1%	i	-13%	-28%	i	11%
CC(C)C(=O)N(Cc1cc2ccccc2[nH]c1=O)C(C)C	0%	i	4%	1%	i	-18%
CCOC(=O)c1[nH]c2ccc(Br)cc2c1NC(=O)CCN1CCCCC1	-1%	i	-14%	7%	i	-20%
CC1(C)N([O-])C(c2ccccc2)=C[N+](=O)C1(C)C	9%	4e-07M*	-27%	u	2.9e-07M*	-1%
Cc1cc(N2CCCCCC2)nc(-c2ccccc2O)n1	4%	2.1e-08M*	32µM*	15%	1.8e-08M*	u
Cc1nc2ccc3nc(NC(=O)c4ccc(S(=O)(=O)N5CCOCC5)cc4)sc3c2s1	1%	1.6e-07M*	-5%	-1%	1.5e-07M*	21%
CCOC(=O)c1ccccc1OCc1cc(/C=N/n2cncn2)ccc1OC	x	i	x	x	i	x
Nc1nc(OCC(F)(F)F)cc(Oc2ccccc2F)n1	-3%	x	-11%	u	x	2%[11.4 µM]
CCN(CC)S(=O)(=O)c1ccc2c(c1)nc(SCc1nc3ccsc3c(=O)[nH]1)n2CC	-2%	i	-17%	5µM*	i	u
Cc1cc(NC(=O)CSC2=Nc3ccccc3C3=NC(Cc4ccccc4)C(=O)N23)n[nH]1 (stereo unspecified)	2%	1.7e-08M*	-27%	u	1.6e-08M*	4%
c1ccc(-c2ccc(N3CC4(CCNCC4)C3)cc2)cc1	1%	i	25µM*	u	i	u
CCc1nc(N2CCCC2C(=O)O)c2oc3ccccc3c2n1 (stereo unspecified)	-3%	i	3%	u	i	-7%
O=C1Nc2ccccc2[C@]1(O)Cc1ccccn1	-2%[11.5 µM]	i	10%[11.4 µM]	1%[7.6 µM]	i	7%[11.4 µM]
COc1cccc(NS(=O)(=O)c2cn(C)c(=O)n(C)c2=O)c1	8%	x	3.2µM*	6%	x	u
